H9c2 protect = protects H9c2 cardiomyocytes from peroxide injury; AID 588492; 0.63% of 360,000 active; H2O2 injury protection, ATPLite, 2 h; protection from H2O2 cell death, % at 20 µM;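 active = compounds giving at least 50% protection of heart cells from peroxide-induced death in the single-dose screen, raw or plate-pattern-corrected value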;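 note: 0% = DMSO wells with peroxide and 100% = DMSO wells without peroxide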
Myeloid diff 2 = myeloid differentiation induction; ER-HoxA9 myeloid progenitors, lysozyme-GFP differentiation, flow cytometry; calls only at 10 µM; 1% of 360,000 active; AID 624256;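 active = normalized GFP-positive differentiation at or above the plate's own cutoff, the solvent-only control mean plus 3 SD; inconclusive = no clear call, values can overlap the other calls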;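 note: cells exposed to compound for four days before flow analysis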
hiPSC survival = hiPSC single-cell survival enhancement | 0.044% of 360,000 active | survival enhancement, % at 20 µM | ATPlite luminescence; 100% = ROCK inhibitor wells, 0% = DMSO; in the data active = survival enhancement above about 18%;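 note: cells exposed to compounds for 16 hours before the ATP read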
ABCB6 inh 2 = human ABCB6 transporter inhibition | 0.19% of 360,000 active | fluorescence ratio to DMSO, % at 10 µM | K562-ABCB6 porphyrin accumulation, flow cytometry, 1 h; active compounds read low | AID 602162 | Q9NP58;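 active = fluorescence ratio to DMSO below 75%, the collection mean minus 3 SD; inconclusive = too few cells collected in the well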;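 note: signal is porphyrin accumulated inside mitochondria; 100% equals median channel fluorescence of DMSO control wells; lower ratio means ABCB6 inhibition with less porphyrin fluorescence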
Target sequence (Q9NP58 whole entry, looked up): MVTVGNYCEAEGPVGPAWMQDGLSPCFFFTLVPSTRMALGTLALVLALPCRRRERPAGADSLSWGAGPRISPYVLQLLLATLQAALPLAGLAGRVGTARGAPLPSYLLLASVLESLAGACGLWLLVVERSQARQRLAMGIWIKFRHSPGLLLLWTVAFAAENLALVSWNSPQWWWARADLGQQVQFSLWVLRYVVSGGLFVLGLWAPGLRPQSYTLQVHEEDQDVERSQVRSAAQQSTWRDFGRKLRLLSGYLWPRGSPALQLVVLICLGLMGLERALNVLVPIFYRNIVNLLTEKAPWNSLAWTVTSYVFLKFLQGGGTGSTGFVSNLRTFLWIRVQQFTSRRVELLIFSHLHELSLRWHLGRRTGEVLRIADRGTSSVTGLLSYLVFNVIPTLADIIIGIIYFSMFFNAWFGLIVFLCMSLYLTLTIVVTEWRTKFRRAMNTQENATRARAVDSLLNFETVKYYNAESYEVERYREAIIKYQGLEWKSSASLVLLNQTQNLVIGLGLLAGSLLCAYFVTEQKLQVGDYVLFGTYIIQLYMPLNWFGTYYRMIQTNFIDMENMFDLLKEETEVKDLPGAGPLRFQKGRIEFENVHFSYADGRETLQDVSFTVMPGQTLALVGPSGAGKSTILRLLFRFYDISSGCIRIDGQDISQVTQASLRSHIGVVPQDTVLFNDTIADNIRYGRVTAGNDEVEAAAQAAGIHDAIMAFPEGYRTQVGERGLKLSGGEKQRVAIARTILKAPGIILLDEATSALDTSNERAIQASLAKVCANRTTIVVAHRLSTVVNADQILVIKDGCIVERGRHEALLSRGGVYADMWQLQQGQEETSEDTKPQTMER
MIN6 prolif-1 = induces beta-cell replication in MIN6 cells; MIN6 cells proliferation, ATPlite luminescence, 48 h; cells starved in 0.2% serum; 100% = growth in 10% serum; proliferation, % at 10 µM; 0.29% of 330,000 active; AID 2380;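 active = compounds whose signal lies at least 3.5 SD above the mean of all wells on their plate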;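 note: 0% = DMSO-treated cells in low-serum medium and 100% = 10% serum control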
MIN6 prolif-2 = confirmation of inducers of beta-cell replication in MIN6 cells. shares compounds with MIN6 prolif-1. MIN6 beta-cell proliferation, ATPlite luminescence, 48 h; cells kept in 0.2% serum; scaled between 0.2% and 10% serum. proliferation increase, % at 50 µM. 920 tested, under 10 active;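 active = proliferation increase above 40% at any of the four tested concentrations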
Active calls of the source: *; i = inactive; ? = inconclusive; nt = no result shown; + = active, no number. An excerpt weighted towards active compounds, which were near 2.2% of everything screened.

SMILES | H9c2 protect | Myeloid diff 2 | hiPSC survival | ABCB6 inh 2 | MIN6 prolif-1 | MIN6 prolif-2
CN1CCN(P(=O)(c2ccccc2)c2nc3ccccc3s2)CC1 (configuration not stated) | 3 | i | 0 | 108 | 5.9* | 0
O=C(c1ccccn1)N1CCN(S(=O)(=O)c2ccc3ccccc3c2)CC1 | -6 | i | -1 | 104 | 2 | nt
CCN1C(=O)/C(=C/c2ccc(C)o2)N(C)C1=S | -9 | i | 1 | 101 | 0.0* | -1
CC1CCCCN1C(=O)COc1ccc(S(=O)(=O)N2CCCC2)cc1[N+](=O)[O-] (configuration not stated) | -2 | i | 0 | 98 | -4 | nt
CCOC(=O)C1CCN(C(=O)C2(NC(=O)Nc3ccc(F)cc3F)CCCCC2)CC1 | -3 | i | 0 | 84 | 7.6* | -1
O=C1c2ccccc2C(=O)N1c1ccc(S(=O)(=O)N2CCCCC2)cc1 | -2 | i | -1 | 97 | 0 | nt
CNC(=S)NNC(=O)c1sccc1OCc1ccc(Cl)cc1Cl | 0 | i | -2 | 96 | 0 | nt
CCOc1nc2cnccc2n(CC(=O)Nc2ccccc2C(=O)OC)c1=O | 4 | i | -1 | 104 | 14* | 1
Cc1ccc2[nH]c3c(c2c1)CCc1cn[nH]c1-3 | -11 | i | 1 | 84 | -2 | nt
O=C(Nc1ncc(Cc2ccccc2)s1)C1=NCCN1 | 14 | i | 0 | 98 | 0 | nt
CCc1onc(C)c1C(=O)O | -1 | i | 0 | 102 | 7.5* | -3
Cc1cc(C)c2c(N)c(C(=O)N/N=C/c3cccnc3)sc2n1 | 66* | i | 0 | 100 | -2 | nt
COc1ccccc1N1CCN(C(=O)CN(C)S(=O)(=O)c2ccc3c(c2)c(=O)n(C)c(=O)n3C)CC1 | 13 | i | 2 | 99 | 6.9* | -1
CC(C)n1c(C(O)c2ccc3c(c2)OCO3)nc2ccccc21 (configuration not stated) | -4 | i | -1 | 100 | -2 | nt
COc1cc(/C=N/NC(=O)c2cccnc2)ccc1OS(=O)(=O)c1ccc(F)cc1 | 85* | i | -1 | 99 | -1 | nt
Cc1cc(C(=O)N2CCCC(C(=O)c3cccc(C(F)(F)F)c3)C2)n[nH]1 (configuration not stated) | 0 | i | 0 | 98 | -4 | nt
O=C(CCc1ccccc1)Nc1cc2c3c(c1)CCC(=O)N3CCC2 | 12 | i | 0 | 96 | 4 | nt
COc1ccc2[nH]c(=O)c(CN(C(=O)c3ccncc3)C(C)(C)C)cc2c1 | 3 | i | 1 | 100 | 13* | 1
NC(=O)COC(=O)c1c2c(nc3ccccc13)CCC2 | -1 | i | -1 | 100 | 2 | nt
COc1ccc(CC(=O)N/N=C(\C)c2cccs2)cc1OC | 5 | i | 0 | 96 | 0 | nt
CCN(CC)C(=O)Oc1cc(COC)nc(-c2ccccc2)n1 | 5 | i | -1 | 99 | 5.3* | 1
CCn1c(=O)n(CC)c2cc(N3CCCC3)c(NC(=O)c3cccc(OC)c3)cc21 | 18 | i | 1 | 100 | 17* | -6
O=C(/C=C/c1ccco1)NCc1ccccn1 | 9 | i | 2 | 102 | 9.4* | 2
COc1ccc(C(=O)NNS(=O)(=O)c2ccccc2)cc1 | 2 | i | 1 | 90 | 0.0* | 1
COc1cc(C=Nc2cccc([N+](=O)[O-])c2C)ccc1OC(C)=O | 6 | i | 5 | 105 | 6.4* | 0
SMILES | H9c2 protect | Myeloid diff 2 | hiPSC survival | ABCB6 inh 2 | MIN6 prolif-1 | MIN6 prolif-2
C=CCOC(=O)C1=C(C)NC(=O)NC1c1ccc(OC(=O)c2ccco2)c(OC)c1 (configuration not stated) | 6 | nt | -2 | 101 | 1 | nt
Cc1ccc(CN2CCN(Cc3cnc(C)s3)CC2CCO)cc1 (configuration not stated) | 3 | i | 1 | 95 | 1 | nt
COc1ccc(C(=O)N2CCC2)cc1S(=O)(=O)NCc1ccc(Cl)cc1 | 0 | i | -1 | 99 | 8.2* | -2
CN(CC(=O)Nc1c(Cl)cccc1Cl)C(=O)c1ccccc1-c1nc2ccccc2s1 | 9 | i | 2 | 101 | 13* | -6
O=C(O)c1oc2ccccc2c1CSc1ccc(Cl)cc1 | 5 | i | 0 | 99 | 0 | nt
COc1cccc(/C=N/NC(=O)CO/N=C(\C)c2cccs2)c1OC | 3 | i | 3 | 100 | 4.6* | 0
N#CC(c1ccccn1)c1ncc(C(F)(F)F)cc1Cl (configuration not stated) | -5 | i | 2 | 94 | 8.3* | 6
Cc1ccccc1S(=O)(=O)Cc1ccc(C(=O)NCCCN(C)Cc2ccccc2)o1 | 10 | i | 0 | 100 | 1 | nt
CN(C)S(=O)(=O)n1cc(/C=C(\NC(=O)c2ccccc2)C(=O)NCCN2CCOCC2)c2ccccc21 | 7 | i | 0 | 99 | -1 | nt
O=C(/C=C1\NC2(CCCC2)Cc2ccccc21)C(=O)N/N=C/c1ccccc1O | 80* | ? | -1 | 104 | 0 | nt
Cc1cc(C)c2c(N)c(C(=O)N3CCN(c4ncccn4)CC3)sc2n1 | 6 | i | 0 | 95 | -1 | nt
CCN1CCN(c2nc(Nc3ccc(C)c(C)c3)nc(N)c2[N+](=O)[O-])CC1 | 4 | i | 0 | 87 | 0.0* | -6
COc1cc(S(=O)(=O)NC2CCCCC2C)ccc1-n1cnnn1 (configuration not stated) | -17 | i | -1 | 94 | 7.6* | -4
CCc1cccc(CC)c1N(COC)C(=O)Cn1nnc2ccccc21 | 5 | i | 0 | 111 | 9.7* | -3
COc1cc(NC(=O)COC(=O)CCc2nc3ccccc3c(=O)[nH]2)cc(OC)c1 | 15 | i | 1 | 97 | -2 | nt
O=C(O)c1ccc(CNCc2cccc(OCc3ccc(F)cc3)c2)cc1 | 0 | i | -1 | 96 | 0 | nt
Cc1ccc(OC2=NS(=O)(=O)c3ccccc32)cc1 | -1 | + | -2 | 83 | -2 | nt
CCOC(=O)c1c(C)[nH]c(C)c1C(=O)CSc1nnnn1-c1ccccc1 | -7 | i | 1 | 95 | 5.5* | 3
CCC1Oc2ccc(C)cc2N(CC(=O)N2CCN(c3ccc(F)cc3)CC2)C1=O (configuration not stated) | -2 | i | -3 | 99 | -3 | nt
O=S(=O)(c1c(F)cccc1F)N(CCc1ccc(F)cc1)C[C@@H](O)COCc1ccccc1 | -11 | i | 2 | 100 | nt | nt
COc1ccc(-c2cc(C(=O)Nc3ccccc3SC)no2)cc1 | 8 | i | 3 | 101 | -2 | nt
COc1cc(C)c(NC(=O)C(=S)NCc2ccccc2)cc1C | -11 | i | 0 | 102 | -1 | nt
CCSc1nc(N)c(C#N)c(-c2ccco2)c1C#N | 10 | i | -1 | 101 | 14* | 5

Screening data from PubChem.
